Screening data as filed in PubChem BioAssay.
Only some compounds are listed: those with a hit (about 10% of all), similar ones and a draw of the others.
ALDH1A1 inh = ALDH1A1 (human) enzyme inhibition. Potency, µM (titrated, usually from 75.3 µM), hits mostly inhibitors. AID 1030. 7.3% of 220,000 active. P00352. Purified ALDH1A1, NADH fluorescence, propionaldehyde substrate; active = well fitted inhibition curve with a large enough effect, not every such curve was filed as active; inconclusive = small, poorly fitted or top-dose-only effect, or another doubt; inactive = no such curve, though single readings can be large or run the other way
HPGD inh = blocks human HPGD enzyme activity. P15428. AID 894. purified HPGD, NADH fluorescence kinetic, PGE2 substrate. Potency, µM, hits mostly inhibitors. 4.3% of 150,000 active; active = well fitted inhibition curve with a large enough effect, not every such curve was filed as active; inconclusive = small, poorly fitted or top-dose-only effect, or another doubt; inactive = no such curve, though single readings can be large or run the other way
Target sequence (P15428 whole entry, looked up): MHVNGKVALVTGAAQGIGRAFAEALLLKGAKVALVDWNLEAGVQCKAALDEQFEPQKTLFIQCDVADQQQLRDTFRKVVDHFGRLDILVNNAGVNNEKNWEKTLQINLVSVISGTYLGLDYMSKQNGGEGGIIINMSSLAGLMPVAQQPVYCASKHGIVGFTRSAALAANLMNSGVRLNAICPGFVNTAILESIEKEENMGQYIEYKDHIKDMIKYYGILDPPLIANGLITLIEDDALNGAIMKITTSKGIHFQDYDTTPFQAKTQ
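20 nM HPGD preincubated 15 min at room temperature with compound in 50 mM Tris-HCl pH 8, 0.01% Tween 20. Started with 1 mM NAD+ and 30 uM prostaglandin E2; NADH fluorescence (360/450 nm) read 5 times over 30-s intervals, last minus first.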
GLA inh pH 4.5 = blocks human alpha-galactosidase A at pH 4.5; purified enzyme, 4-MU-alpha-Gal fluorescence, pH 4.5; activity change, negative = inhibition, % at 105 µM; 230,000 tested, under 10 active; AID 1467
Target sequence (P06280 whole entry, looked up): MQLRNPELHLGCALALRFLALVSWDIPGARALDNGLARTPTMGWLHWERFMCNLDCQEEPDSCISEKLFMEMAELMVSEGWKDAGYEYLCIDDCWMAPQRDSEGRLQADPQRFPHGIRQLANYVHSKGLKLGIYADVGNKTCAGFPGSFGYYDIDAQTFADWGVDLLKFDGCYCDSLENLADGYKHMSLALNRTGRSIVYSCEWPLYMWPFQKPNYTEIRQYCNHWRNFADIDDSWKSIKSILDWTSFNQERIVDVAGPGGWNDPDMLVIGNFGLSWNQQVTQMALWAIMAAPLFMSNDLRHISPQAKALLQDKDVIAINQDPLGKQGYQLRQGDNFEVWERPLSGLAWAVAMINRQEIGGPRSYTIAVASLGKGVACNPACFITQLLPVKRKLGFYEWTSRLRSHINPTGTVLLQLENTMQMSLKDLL
aGal spleen mod = inhibits or activates alpha-galactosidase in human spleen homogenate; P06280; human spleen homogenate, 4MU-alpha-Gal fluorescence, 40 min; Potency, µM (series often up to 80 µM), most hits filed as inhibitors; 0.008% of 240,000 active; AID 2107
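Human spleen homogenate (1 ug) was the enzyme source, with 4-methylumbelliferyl-alpha-D-galactopyranoside (1 mM final) in pH 5.0 citrate buffer with 0.01% Tween-20. Compounds were titrated; after 40 min at 37C, NaOH/glycine stop, 4-MU fluorescence read; AC50 from Hill fits.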
12-hLO inh = inhibitors of human 12-lipoxygenase (ALOX12) | P18054 | Potency, µM (highest dose often 57.1 µM), hits mostly inhibitors | AID 1452 | purified 12-hLO, xylenol orange hydroperoxide absorbance | 0.12% of 150,000 active; note: nearly all actives have a fitted effect of over 55% in size
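Hydroperoxide formation by human 12-lipoxygenase from 40 uM arachidonic acid was followed colorimetrically via ferric-xylenol orange complex, using the 573/405 nm absorbance ratio. Enzyme concentration was 150 nM, with 30 min reaction at room temperature.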
PNC inhibitor = inhibitors of perinucleolar compartment assembly. 3.1% of 140,000 active. activity change (PNC), negative = inhibition, % at 10 µM. PC3M PTB-GFP, PNC prevalence imaging, 16 h; hits give low values. AID 2417;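 active = readout at or below -70, meaning at least 70% loss of cells showing the perinucleolar compartment, a nuclear body marking cancer cells; inconclusive = readout between -30 and a set limit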
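Read-out is percentage of cells bearing a perinucleolar compartment, from automated 20x imaging of fixed, Hoechst-stained PC3M PTB-GFP cells. Cells were seeded 4 h, then exposed 16 h to compound (23 nl of library stock) in duplicate plates.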
A number is an active result; [ ] = dose if it differs, or a comment. Unless noted, calls come from the whole dose curve; as a rule, active = well fitted curve in the direction sought with a large enough effect; inconclusive = small, poorly fitted or top-dose-only effect, or another doubt; inactive = no such curve, though single readings can be large; an effect the other way counts as inactive or inconclusive.

CCOC(=O)c1c(-n2c(C)cc(C=O)c2C)sc2c1CCCC2 was read as ALDH1A1 inh inconclusive, HPGD inh inactive, GLA inh pH 4.5 inactive, aGal spleen mod inactive, 12-hLO inh inactive and PNC inhibitor inactive.
Screening O=C(CCl)N(c1ccc(Cl)cc1)c1c[nH]c2ccccc12 returned ALDH1A1 inh 7.1µM, HPGD inh inactive, GLA inh pH 4.5 inactive, aGal spleen mod inactive, 12-hLO inh inactive and PNC inhibitor inactive.
`O=C(CSc1ccccc1)NCc1ccco1` gave ALDH1A1 inh inactive, HPGD inh 28µM, GLA inh pH 4.5 inactive, aGal spleen mod inactive, 12-hLO inh inactive and PNC inhibitor inactive.
For COC(=O)c1c(NC(=O)CSc2nnnn2-c2ccccc2)sc2c1CCCC2 the results were ALDH1A1 inh inactive, HPGD inh inactive, GLA inh pH 4.5 inactive, aGal spleen mod inactive, 12-hLO inh inactive and PNC inhibitor inactive.
For CC(C)(C)N1CC(c2nc3ccccc3n2CCOc2ccccc2)CC1=O (stereo not drawn) the results were ALDH1A1 inh 3.2µM, HPGD inh inactive, GLA inh pH 4.5 inactive, aGal spleen mod inactive, 12-hLO inh inactive and PNC inhibitor inactive.
For CC(NC(=O)Cc1ccccc1)c1ccc(F)cc1 (stereo not drawn) the results were ALDH1A1 inh inactive, HPGD inh inactive, GLA inh pH 4.5 inactive, aGal spleen mod inactive, 12-hLO inh inactive and PNC inhibitor inactive.
For CCc1ccc(C(=O)Nc2ccc(OC)c(S(=O)(=O)N3CCOCC3)c2)cc1 the results were ALDH1A1 inh inconclusive, GLA inh pH 4.5 inactive and aGal spleen mod inactive.
For O=C(O)CSc1c(-c2ccccc2)c2cc(Cl)ccc2[nH]c1=O the results were ALDH1A1 inh inactive, HPGD inh inactive, GLA inh pH 4.5 inactive, aGal spleen mod inactive, 12-hLO inh inactive and PNC inhibitor inactive.
O=C(Cc1ccccc1)NCc1ccc(-n2cccc2)cc1 was read as ALDH1A1 inh inactive, GLA inh pH 4.5 inactive and aGal spleen mod inactive.
`CC(=O)Nc1ccc(S(=O)(=O)NC(C(=O)O)C(C)O)cc1` (stereo not drawn) gave GLA inh pH 4.5 inactive and aGal spleen mod inactive.
Cc1csc(SCC(=O)Nc2ccc(S(=O)(=O)N3CCCC3)cc2)n1 was read as ALDH1A1 inh 14µM, HPGD inh inactive, GLA inh pH 4.5 inactive, aGal spleen mod inactive, 12-hLO inh inactive and PNC inhibitor inactive.
For CN(CC(=O)Nc1ccc(F)c(F)c1F)C(=O)/C=C/c1ccc(Cl)cc1 the results were ALDH1A1 inh inactive, GLA inh pH 4.5 inactive, aGal spleen mod inactive, 12-hLO inh inactive and PNC inhibitor inactive.
For CCOC(=O)C1=C(C)Nc2nc(=S)[nH]n2C1c1ccc(Cl)cc1 (stereo not drawn) the results were ALDH1A1 inh inconclusive, HPGD inh 11µM, GLA inh pH 4.5 inactive, aGal spleen mod inactive, 12-hLO inh inactive and PNC inhibitor inconclusive.
`Clc1ccc(Cn2nnc(-c3ccccc3)n2)cc1` gave ALDH1A1 inh inactive, HPGD inh inactive, GLA inh pH 4.5 inactive, aGal spleen mod inactive, 12-hLO inh inactive and PNC inhibitor -100.
For Cc1ccc(S(=O)(=O)/C(=C/Cl)NC(=O)c2ccccc2)cc1 the results were ALDH1A1 inh 7.9µM, HPGD inh inactive, GLA inh pH 4.5 inactive, aGal spleen mod inactive, 12-hLO inh inactive and PNC inhibitor inactive.
`CCC(c1nnnn1CCc1ccccc1)N(Cc1ccco1)Cc1cc2c(C)ccc(C)c2[nH]c1=O` (stereo not drawn) gave ALDH1A1 inh 22µM, HPGD inh inactive, GLA inh pH 4.5 inactive, aGal spleen mod inactive, 12-hLO inh inactive and PNC inhibitor inactive.
For CC1(C)CC(=O)c2c(oc3cc4c(cc23)OCO4)C1 the results were ALDH1A1 inh 7.9µM, HPGD inh 2.5µM, GLA inh pH 4.5 inactive, aGal spleen mod inactive and 12-hLO inh inconclusive.
COC(=O)C1=C(C(=O)OC)[C@@H]2Nc3ccccc3[C@@]23C[C@@H](C(=O)OC)N(S(=O)(=O)c2ccc(Br)cc2)C3=N1 was read as ALDH1A1 inh inactive[13.5 µM], HPGD inh inactive, GLA inh pH 4.5 inactive, aGal spleen mod inactive[17.5 µM] and 12-hLO inh inactive[11.4 µM].
COc1ccc(-c2nc3c(c4c2C[C@H](c2ccccc2)OC4)CN(S(=O)(=O)c2ccc(NC(C)=O)cc2)CC3)c(C)c1 was read as ALDH1A1 inh 0.45µM, HPGD inh inactive, GLA inh pH 4.5 inactive, aGal spleen mod inactive[17.5 µM] and 12-hLO inh inactive[11.4 µM].
Screening Cc1ccc2nc(NC(=O)c3ccccn3)sc2c1 returned ALDH1A1 inh inactive, GLA inh pH 4.5 inactive and aGal spleen mod inactive.
For O=C(COC(=O)Cc1c(Cl)cccc1Cl)NCCC1=CCCCC1 the results were ALDH1A1 inh inactive, HPGD inh 13µM, GLA inh pH 4.5 inactive, aGal spleen mod inactive, 12-hLO inh inactive and PNC inhibitor inactive.
`CCOC(=O)CN1C(=O)N[C@@H](c2cccc(C(F)(F)F)c2)[C@H](C(=O)OC)[C@H]1C` gave ALDH1A1 inh inactive[13.5 µM], HPGD inh inactive, GLA inh pH 4.5 inactive, aGal spleen mod inactive[17.5 µM] and 12-hLO inh inactive[11.4 µM].
Screening CCOC(=O)c1sc(NC(=O)CSc2nnc(Cc3ccccc3)o2)c(C#N)c1C returned ALDH1A1 inh 0.56µM, HPGD inh 2µM, GLA inh pH 4.5 inactive, aGal spleen mod inactive, 12-hLO inh inactive and PNC inhibitor inactive.
For COc1ccc(OC)c(-n2nnnc2SCC(=O)Nc2ccccc2N2CCOCC2)c1 the results were ALDH1A1 inh inactive, GLA inh pH 4.5 inactive and aGal spleen mod inactive.
For CCCCCN(C(=O)NC(=O)Nc1ccc(C)cc1)S(=O)(=O)c1ccccc1 the results were ALDH1A1 inh inactive, HPGD inh inactive, GLA inh pH 4.5 inactive, aGal spleen mod inactive, 12-hLO inh inactive and PNC inhibitor inactive.
For COCCn1c(=S)[nH]c2cc(C(=O)NCC3CCCO3)ccc2c1=O (stereo not drawn) the results were ALDH1A1 inh 15.8µM, HPGD inh inactive, GLA inh pH 4.5 inactive, aGal spleen mod inactive, 12-hLO inh inactive and PNC inhibitor inactive.
O=C(CC(c1ccccc1)c1ccccc1O)NCc1ccccc1Cl (stereo not drawn) was read as ALDH1A1 inh inactive, HPGD inh 15.8µM, GLA inh pH 4.5 inactive, aGal spleen mod inactive, 12-hLO inh inactive and PNC inhibitor inconclusive.
For C/C(=N/NC(=O)c1ccoc1C)c1ccc(NC(=O)c2ccncc2)cc1 the results were ALDH1A1 inh inactive, HPGD inh inactive, GLA inh pH 4.5 inactive, aGal spleen mod inactive, 12-hLO inh inactive and PNC inhibitor inactive.
For CC(=O)OC[C@@H]1O[C@@H](O/N=C2/C[C@@H](O)[C@@H](O)[C@@H]3[C@@H]4C(=O)N(C[C@@H]5CCCO5)C(=O)[C@H]4CC[C@@H]23)[C@H](OC(C)=O)[C@H](OC(C)=O)[C@@H]1OC(C)=O the results were ALDH1A1 inh inactive[13.5 µM] and aGal spleen mod inactive[17.5 µM].
Screening Cc1ccc(-c2cc(C(=O)NC3=NCCS3)c3cc(Br)ccc3n2)o1 returned ALDH1A1 inh 0.112µM, HPGD inh 2.51µM, GLA inh pH 4.5 inactive, aGal spleen mod inactive, 12-hLO inh inactive and PNC inhibitor inactive.
Oc1c(C(Nc2cccc(C(F)(F)F)c2)c2ccncc2)ccc2cccnc12 (stereo not drawn) was read as ALDH1A1 inh 18µM, GLA inh pH 4.5 inactive and aGal spleen mod inactive.
CC1(C)OC2CC(=O)OCC23C1CC(=O)C1(C)C3CC[C@@]2(C)[C@H](c3ccoc3)OC(=O)C3OC312 (stereo partly drawn) was read as ALDH1A1 inh inactive, HPGD inh inactive, GLA inh pH 4.5 inactive, aGal spleen mod inactive and 12-hLO inh inactive[0.00818 µM].
